Shown are actives, neighbours in structure and some others; about 6.1% of the full set was active somewhere.
D1 antagonist: human D1 dopamine receptor antagonism; actives 3.2% (n = 360,000); HEK293 TREx D1 cells, calcium flux, dopamine EC80; stronger effect = lower value; activity change, negative = inhibition, % at 10 µM; P21728; in the data active = activity change below about -30%; also: % is scaled to controls: 0 for no effect and ±100 for the full control effect
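Allosteric or orthosteric antagonism assessed as attenuation of the calcium response to EC80 dopamine, added 180 s after compound, in induced HEK293 Trex D1 cells loaded with no-wash calcium dye.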
DRD3 antagonist: D3 dopamine receptor (human) antagonism; AID 652054; actives 2.5% (n = 360,000); D3R cells, DiscoveRx beta-arrestin luminescence, antagonist mode; stronger effect = lower value; max response, negative = inhibition, %; in the data active = max response below about -50%; inconclusive = no clear call, values can overlap the other calls; also: % is scaled to controls: 0 for no effect and ±100 for the full control effect
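Cells expressing the human receptor were seeded at 1500 cells/well, incubated overnight at 37 degrees C in 5% CO2, then exposed to library compounds with dopamine controls for 90 minutes at 37 degrees C before luminescent detection.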
D1 potentiator: human D1 dopamine receptor positive modulation. actives 0.036% (n = 360,000). AID 504651. P21728. potentiation, % at 10 µM. HEK293 TREx D1 cells, calcium flux, dopamine EC20 potentiation; in the data active = potentiation above about 30%; also: 0% is about no effect
D3 ag: activates the human D3 dopamine receptor; P35462; AID 652048; actives 0.58% (n = 410,000); D3R DiscoveRx beta-arrestin cells, luminescence, 90 min; max activation, %; in the data active = max activation above about 30%; also: 0% is about no effect
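Agonist mode: compounds and dopamine controls were applied to plated cells for 90 min at 37 degrees C after an overnight attachment at 1500 cells/well. Luminescent read-out followed 30 - 60 minutes at room temperature with DiscoveRx detection reagent.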
ERG-DNA inh: inhibitors of human ERG Ets domain-DNA interaction; P11308; fluorescence polarization, His-ERG Ets domain / labelled DNA; Potency, µM (series often up to 76.9 µM), for inactives: at the top dose FP activity, negative = inhibition, actives largely listed as inhibitors; actives 0.028% (n = 370,000); active = well fitted inhibition curve with a large enough effect in the polarisation, with a control signal flat; inconclusive = small, poorly fitted or top-dose-only effect, or effect the other way, or a change in a side signal; inactive = no such curve, though single readings can be large or run the other way; the % refers to the polarisation;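 also: polarization taken with two DNA probes labelled with fluorescein and Texas red; potency is read from the fitted curve at half-maximal effect; % of control where 0% means no effect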
Target sequence (P11308 whole entry, looked up, the tested form may be a part): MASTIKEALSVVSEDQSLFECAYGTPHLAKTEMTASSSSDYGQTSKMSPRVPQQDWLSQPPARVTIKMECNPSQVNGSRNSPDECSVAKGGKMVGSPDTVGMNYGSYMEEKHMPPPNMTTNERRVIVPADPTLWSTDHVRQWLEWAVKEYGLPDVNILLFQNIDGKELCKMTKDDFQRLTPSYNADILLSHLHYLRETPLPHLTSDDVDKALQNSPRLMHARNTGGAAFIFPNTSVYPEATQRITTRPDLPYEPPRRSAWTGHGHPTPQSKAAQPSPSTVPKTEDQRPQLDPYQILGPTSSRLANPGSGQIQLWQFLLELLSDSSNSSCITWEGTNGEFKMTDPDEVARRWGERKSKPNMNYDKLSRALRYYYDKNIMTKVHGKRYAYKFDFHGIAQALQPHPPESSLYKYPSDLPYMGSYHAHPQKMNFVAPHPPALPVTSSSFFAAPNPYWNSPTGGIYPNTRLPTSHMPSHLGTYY
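His-tagged ERG Ets domain (1 uM in the protein solution; 300mM KCl, 50mM Tris-HCl, 1mM EDTA, 1mM DTT, pH 7.5) received compound, then a probe mix of 5 nM fluorescein-DNA and 100nM Texas-615-DNA. Fluorescence polarization was read for both dyes.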
D1 ag: agonists of human D1 dopamine receptor | actives 1% (n = 360,000) | HEK293 T-REx D1 cells, calcium flux, agonist mode | P21728 | activation, % at 2 µM; in the data active = activation above about 30%; also: 0% is about no effect
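Tetracycline-induced HEK293 TREx D1 cells, force-coupled to calcium signalling, were dye-loaded with a no-wash calcium kit. Compound was pin-added after a 10 s baseline. Fluorescence was read kinetically at 1 cycle/s for 180 s, with calcium rises flagged as agonism.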
Numbers without * were called inactive; ? = inconclusive; nt = no result shown.

SMILES	D1 antagonist	DRD3 antagonist	D1 potentiator	D3 ag	ERG-DNA inh	D1 ag
CN(CC(=O)Nc1cccc(F)c1)C(=O)c1ccc(OCC2CCCO2)cc1 (stereo not given)	17	20	-8	6	0%	4
Cc1ccc(-n2c(C)c([N+](=O)[O-])c3ccc(O)cc32)cc1	-7	nt	-2	nt	nt	1
Cn1c(=O)c(NCCc2ccccc2)c2c3c(cccc31)C(=O)c1ccccc1-2	-78*	10	-5	7	?	394*
COc1ccc(CNC(=O)c2cc3sccc3n2C)cc1	-52*	nt	-1	-3	4%	0
COc1ccc(C2N3CC4(C)CN2CC(c2ccccc2)(C3)C4=O)cc1OC (stereo not given)	10	nt	1	8	0%	0
CCOC(=O)c1cc2c(c(-c3cccc(C#Cc4ccc(OC)c(OC)c4)c3)n1)[C@@H](CCO)N(S(=O)C(C)(C)C)C2 (stereo not given in full)	nt	7	nt	8	nt	nt
COC(=O)c1ccc(C)c(N(CCO)CCO)c1	-43*	-6	-7	36*	-4%	1
CC1(C)CC(=O)C2=C(C1)NC(=O)CC2c1cc(F)ccc1F (stereo not given)	-12	0	-10	-2	-5%	2
COc1ccccc1/C=C/C=N/N1CCN(Cc2ccccc2)CC1	-9	-5	-9	3	2%	2
COc1ccc(NC(=O)CSc2nc(-c3ccc(F)cc3)[nH]c2-c2ccc(C)cc2)cc1OC	-18	nt	-1	-16	13%	3
O=S(=O)(c1ccc(Cl)cc1)n1ccc2cccnc21	-36*	17	-4	2	3%	-2
O=C(O)c1ccc(CNCc2cccc(OCc3ccc(F)cc3)c2)cc1	0	-7	3	0	-12%	1
Cn1cc([N+](=O)[O-])c(C(=O)NC2CCCCCC2)n1	5	-6	-3	-2	-1%	2
CCOC(=O)C(=Cc1ccc(Br)cc1)C(=O)OCC	-9	-108*	0	-17	-6%	4
Cc1ccc(C(=O)NCCN2CCC(n3c(=O)[nH]c4ccccc43)CC2)cc1	nt	-106*	nt	-15	nt	nt
CC1CCCN(S(=O)(=O)c2ccc(C(=O)Nc3sc4c(c3C(N)=O)CCN(C)C4)cc2)C1 (stereo not given)	-1	2	-4	1	19%	10
Cc1cccc(NS(=O)(=O)c2ccc3c(c2)CCN3C(=O)CCC(=O)O)c1	26	-2	6	0	-4%	0
Cc1cc(OCc2cc(C(=O)N(C)Cc3ccccn3)no2)cc(C)c1Cl	0	4	-2	1	1%	3
CC(C)c1ccc(C2(C)NC(=O)N(CC(=O)NC3CCCC(C)C3C)C2=O)cc1 (stereo not given)	27	-9	5	-4	0%	0
Nc1nonc1C(=O)NCCNCc1cc(Br)ccc1OCc1ccc(F)cc1	-37*	-26	-3	-8	-13%	15
COc1ccc(CCC(C)NC2C3CC4CC(C3)CC2C4)cc1 (stereo not given)	-71*	-97*	0	-60	-1%	10
O=[N+]([O-])c1cc(-c2cccnc2)n[nH]1	nt	-2	nt	25	3%	nt
CC(=O)Nc1ccc(C(=O)OCC(=O)c2ccc(S(=O)(=O)N3CCCCC3)cc2)cc1	1	-7	1	-11	12%	5
CN(C)S(=O)(=O)c1ccc(C(=O)Nc2ccccc2[N+](=O)[O-])cc1	-15	3	0	-5	-2%	1
CN1CCN(CC#CC(C)(O)C2CC3C=CC2C3)CC1 (stereo not given)	-74*	0	-1	-15	-16%	4
SMILES	D1 antagonist	DRD3 antagonist	D1 potentiator	D3 ag	ERG-DNA inh	D1 ag
COc1ccc(OC)c(NC(=O)c2ccc(NC3=NC4CS(=O)(=O)CC4S3)cc2)c1 (stereo not given)	-7	-26	-16	-7	-11%	2
Cc1ccccc1OCC(=O)NNC(=S)NC(=O)c1ccccc1[N+](=O)[O-]	-57*	-9	-6	4	3%	2
COc1cc2c(-c3ccc(O)cc3)nc3c(c(C)nn3-c3ccccc3)c2cc1OC	15	29	-8	80*	-8%	11
O=C(Oc1ccc(-c2cnc3ccccc3n2)cc1)c1ccco1	-7	-16	-3	2	-7%	6
CCOC(=O)N1CCN(CC(O)COc2ccc(-c3ccccc3)cc2)CC1 (stereo not given)	-31*	9	-4	13	-3%	8
CCOc1cc(C(=O)Nc2ccc(S(=O)(=O)Nc3cc(OC)nc(OC)n3)cc2)cc(OCC)c1OCC	-1	nt	-1	-11	-6%	4
CCN(Cc1cccs1)C(=O)c1cccc(S(=O)(=O)N2CCN(C)CC2)c1	6	-5	-3	-17	8%	0
COc1ccc2nc(C)cc(NCc3ccc(F)cc3)c2c1	-5	0	-1	2	34%	85*
CN(C)C(CNC(=O)Cc1cccc(C(F)(F)F)c1)c1ccco1 (stereo not given)	-48*	16	-2	-8	3%	5
COc1ccccc1C(=O)N(CCC1CCCN1C)c1nc2ccccc2s1 (stereo not given)	-10	2	-3	-12	-7%	14
Cc1nn(CC(=O)NC2CCC(C)CC2)c(=O)c(C#N)c1C (stereo not given)	-25	-23	2	-4	-2%	-1
CCN(CC)c1nc(N)c2c(N)n(-c3ccccc3C)c(=S)c(C#N)c2c1C#N	-6	-82*	-13	1	2%	2
CN(C)S(=O)(=O)N1CCC(Oc2ccc(C(=O)N3CCCCCCC3)cc2)CC1	-35*	14	-8	4	-2%	23
O=Cc1nc(Nc2cc(F)cc(F)c2)nc(NC2CCCC2)n1	-6	nt	12	nt	nt	2
Cc1ccc(S(=O)(=O)N2CCN(C3CC4CCC3C4)CC2)cc1 (stereo not given)	-9	-61*	-4	-23	15%	2
COc1ccc(C(=O)N2CCN(c3nc4c(C)c(Cl)ccc4s3)CC2)c(OC)c1	nt	nt	0	34*	6%	6
CC(C)(C)C(=O)Cn1c(=O)n(-c2ccc(Cl)cc2)c(=O)c2c3c(sc21)CCCC3	4	nt	2	6	0%	-1
O=c1[nH]c2ccccc2nc1/C=C/c1ccc(O)cc1	1	15	-5	5	32%	45*
O=C(CCCN1C(=O)/C(=C\c2cccs2)SC1=S)Nc1ccc(C(=O)O)cc1	12	-22	-2	1	13%	3
O=C(CSc1ccc(-c2ccc(Cl)cc2)nn1)N1CCCc2ccccc21	-34*	-12	-6	5	-6%	6
COc1ccc(OCc2nc3ccc(S(=O)(=O)Nc4ccccc4Cl)cc3[nH]2)cc1	-57*	3	-11	-11	-15%	4
